The panel holds about 83,000 compounds, 20% with a hit somewhere; the sample as a whole holds those more often.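 Interpretation: 100, growth as untreated; towards 0, rising growth inhibition; 0, no net growth; 0 to -100, cell death. Compounds scoring below 10 were considered active.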 Unmarked numbers belong to inactive results. Calls of active or inactive are those of the source.
test system: T-47D breast; experiment: NCI-60 one-dose screen, 48 h (100 = growth as untreated, 0 = no growth, -100 = all killed); settings: 10 µM unless noted
Experimental: Growth inhibition of the T-47D human tumor cell line is measured as a screen for anti-cancer activity. Cells are grown in 96 well plates and exposed to the test compound for 48 hours. Compounds are tested at a single concentration, which is 10^-5 M for most compounds. The reported endpoint is percent growth (GI% or GIPRCNT), where numbers from 0 - 100% represent growth inhibition, and numbers from -100% - 0 represent cell death. For example, a value of 40 represents 60% growth inhibition. A value of 0 means no net growth occurred over the course of the experiment. A value of -40 indicates 40% of cells at the beginning of the experiment died by the end of the experiment. A value of -100 means all cells are dead at the end of the experiment.
NCI-60 Human Tumor Cell Lines Screen was performed using the standard one-dose NCI protocol, which is described in more detail at https://dtp.cancer.gov/discovery_development/nci-60/default.htm.
Compounds with GIPRCNT values below 10 were considered active. Activity score was based on GIPRCNT using the following formula: […]
Score is 0 for GIPRCNT values of 100 or above, 50 for GIPRCNT values of 0, and 100 for GIPRCNT values of -100.

Row | SMILES | growth
1 | Cn1nc(C(F)(F)F)c(-c2cc(C(F)(F)F)cc(C(F)(F)F)c2)c1-c1ccc(OCc2ccc(Cl)cc2)cc1O | -11.6% (active)
2 | C=C1C(=O)O[C@H]2[C@H]1CC/C(COC(=O)CCCCCCCC(=O)OC/C1=C/CC[C@@]3(C)O[C@H]3[C@H]3OC(=O)C(=C)[C@@H]3CC1)=C\CC[C@@]1(C)O[C@@H]21 | -30.2% (active)
3 | O=c1cc(/C=N\Nc2nc(-c3ccc(Cl)cc3Cl)cs2)c2cc(Cl)ccc2o1 | 69.7%
4 | O=C1Nc2ccc(Cl)cc2/C1=N/c1nc(-c2ccc(F)cc2)cs1 | 25.3%
5 | c1ccc(Sc2ncccn2)nc1 | 99.4%
6 | C=CCn1c(SCC(=O)Nc2ccc(C(=O)/C=C/c3cc(OC)c(OC)c(OC)c3)cc2)nnc1-c1ccccc1 | 78.8%
7 | Nc1ccc(C2=NN(C(=O)c3cc(-c4ccc(Cl)cc4)nc4ccccc34)C(c3ccc(Cl)cc3)C2)cc1 (stereo not given) | 38%
8 | COC(=O)/C=C1\SC(=Nc2ccc(C(F)(F)F)cc2)N(CCc2c[nH]c3ccccc23)C1=O | -40.7% (active)
9 | N#Cc1c(-c2ccc(F)cc2)nc(N=Nc2c(O)[nH]c3ccc(Cl)cc23)nc1N1CCOCC1 | 46.7%
10 | COc1ccc(-c2nc(C#N)c(NCC(c3ccco3)N3CCCC3)o2)cc1 (stereo not given) | 51.6%
11 | COc1cc(-c2csc(NC(=O)Nc3cc(Cl)cc(Cl)c3)n2)cc(OC)c1OC | -41.5% (active)
12 | O=c1nc(-c2ccccc2)c2cc(-c3ccc(N4CCCC4)nc3)ccc2[nH]1 | 62.3%
13 | CCOCCc1c(O)nc(SC)[nH]c1=O | 110%
14 | CC(=O)Nc1ccc2c(c1)Cc1cc(F)ccc1-2 | 82.8%
15 | COc1ccc2c(c1)OC13Oc4cc(OC)ccc4C=C1CCCCC3=C2 | 67.6%
16 | Cc1nc2sc(C(=O)Nc3ccccc3)c(N)c2cc1C(C)O (stereo not given) | 44.6%
17 | C#CCOC(=O)[C@]1(C)CCC[C@]2(C)[C@H]3C[C@H]4C(C(C)C)=C[C@]3(CC[C@H]21)[C@@H]1C(=O)CCC(=O)[C@@H]14 | 66.7%
18 | O=C(O)c1cc(N=Nc2ccc(-c3ccc(N=Nc4c(S(=O)(=O)O)cc5ccc(Nc6ccccc6)cc5c4O)cc3)cc2)ccc1O | 89.1%
19 | COc1ccc2[nH]c3nc4cnccc4cc3c2c1 | 94.6%
20 | O=C(Nc1nc(-c2ccccc2)cs1)c1cc(-c2ccc(Br)cc2)nc2ccccc12 | 21.7%

Row | SMILES | growth
21 | COc1ccc(C(=O)c2cc(F)c(F)c(OC)c2F)cc1OC(=O)CCl | 44.1%
22 | O=C(CCCC(=O)Nc1ccc(-n2nnc3cc(Cl)c(Cl)cc32)cc1)Nc1ccc(-n2nnc3cc(Cl)c(Cl)cc32)cc1 | 36.7%
23 | CC(C)(C#N)c1cc(F)cc(C(=O)Nc2cc(Nc3ncccc3-c3ncnc4nc[nH]c34)ccc2F)c1 | 42.8%
24 | CCOC(=O)c1c(C)nc2c(c1N)CC(=O)N2CCc1ccccc1 | 53.9%
25 | O=C1NC(c2ccc(F)cc2)N=C2C(c3ccccc3)=NOC12 (stereo not given) | 104%
26 | COc1cc(NCC(=O)Nc2cc(Nc3cccc(C(F)(F)F)c3)ncn2)c(Cl)c(OC)c1Cl | 81.2%
27 | COc1ccc(/C=C/C(=O)Nc2ncnc3nc[nH]c23)cc1 | 91.2%
28 | Cc1nnc(/N=C2\NC(=O)/C(=C/c3ccsc3)S2)s1 | 84.4%
29 | COc1cc(-c2csc(NC(=O)Nc3ccc(C(F)(F)F)cc3)n2)cc(OC)c1OC | -3.68% (active)
30 | O=C(Nc1cccc(-c2cccc(F)c2)c1)C1CCN(Cc2cccc3cccnc23)CC1 | 29%
31 | [2H]c1nc(Nc2ncc3cc(C(=O)N(C)C)n(C4CCCC4)c3n2)c([2H])c([2H])c1N1C([2H])([2H])C([2H])([2H])NC([2H])([2H])C1([2H])[2H] | 53.2%
32 | CCC1S/C(=N\N=C(/C)c2ccc[nH]2)N(c2ccccc2)C1=O (stereo not given) | 122%
33 | CCSc1ccc(C2C(Br)C(=O)N2c2cc(OC)c(OC)c(OC)c2)cc1 (stereo not given) | 67.4%
34 | Nc1c(C(=O)Nc2ccccn2)sc2nc3c(cc12)CCCCC3 | 36.4%
35 | Cc1cccc(C)c1NCc1nnc(-c2ccco2)o1 | 80.6%
36 | COC(=O)c1ccc2c(c1)n(Cc1ccc3ccccc3c1)c[n+]2Cc1ccc2ccccc2c1 | 0.0638% (active)
37 | CC[C@H](Nc1ncnc2nc[nH]c12)c1nc2cccc(CC(=O)c3ccc(C(=O)NO)cc3)c2c(=O)n1-c1ccccc1 | 50.7%
38 | CC1=C(CCCOC(=O)NCCCl)C2=C(C)C3(CC3)[C@@](C)(O)C(=O)C2=C1 | 16%
39 | CCOC(=O)c1cnn(-c2nc(-c3ccc(F)cc3)c(C#N)c(N3CCOCC3)n2)c1N | 83.9%
40 | COCCOC(=O)COc1ccc(OC)cc1 | 120%
